This is a sample that favours compounds with a hit; in the whole collection about 4.6% have one here.
hgDAF-12 ag – activates the H. glycines DAF-12 receptor ligand-binding domain. HEK293 GAL4-hgDAF12 UAS-luciferase reporter, agonist luminescence; normalized to butyrate control. activation, % at 6.8 µM. actives 1.8% (n = 370,000);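 active = activation above a cutoff set at the mean of all screened compounds plus 3 SD, cut at about 10% in these data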
hcDAF12 agonist – activators of H. contortus DAF-12 nuclear receptor. HEK293 hcDAF-12 lit1-tk-luc reporter, luminescence; 0% DMSO, 100% Δ7-dafachronic acid. activation, % at 6.8 µM. actives 1.4% (n = 370,000). AID 652067;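 active = activation above the mean of all tested compounds plus 3 SD, cut at about 5.5% in these data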
Wee1 stabilizer – human Wee1 degradation inhibition, primary screen | HeLa Luc-Wee1K328M stability, luciferase luminescence; 100% = proteasome inhibitor MG132 effect | AID 1321 | reporter increase, % at 5 µM | P30291 | actives 1.2% (n = 220,000);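 active = activation above the mean of all tested compounds plus 3 SD, set per screening run, cut at about 8.8% in these data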;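 note: cells exposed to compound for 20 h before luminescence read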
DAX1 inh-1 – NR0B1 (DAX1) inhibition; HEK293 Gal4-DAX1 luciferase reporter, luminescence; inhibition, % at 6.75 µM; actives 0.99% (n = 340,000);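 active = inhibition above the mean over all tested compounds plus 3 SD, cut at about 4.2% in these data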;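 note: inhibition shows as a rise in luminescence from relieved DAX1 repression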
Target sequence (P51843 207-470 limits assumed): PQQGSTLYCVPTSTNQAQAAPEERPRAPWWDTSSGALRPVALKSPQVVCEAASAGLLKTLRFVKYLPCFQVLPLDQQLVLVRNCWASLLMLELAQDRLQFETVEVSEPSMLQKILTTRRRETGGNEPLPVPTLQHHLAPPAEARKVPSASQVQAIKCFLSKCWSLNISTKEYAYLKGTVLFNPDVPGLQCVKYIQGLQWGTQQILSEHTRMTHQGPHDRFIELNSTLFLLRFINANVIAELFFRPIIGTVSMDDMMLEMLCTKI
ssDAF-12 act – S. stercoralis DAF-12 activation, primary screen | HEK293 ssDAF-12/GRIP1 lit1-tk-luc reporter, luminescence; % of 3 µM dafachronic acid response | activation, % at 6.8 µM | actives 1% (n = 370,000);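 active = activation above the mean over all tested compounds plus 3 SD, cut at about 0.9% in these data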
DAX1 inh-2 – inhibitors of DAX1 repression of SF-1 activated StAR promoter; AID 652010; actives 1.1% (n = 370,000); HEK293T StAR-luciferase reporter, SF-1/DAX-1 repression relief; inhibition, % at 6.8 µM;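 active = inhibition above the mean over all tested compounds plus 3 SD, cut at about 3.6% in these data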;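 note: higher inhibition means more luminescence from relief of DAX-1 repression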
DAX1 inh confirm – confirmation of human DAX1 (NR0B1) inhibitors; AID 652134; inhibition, % at 6.8 µM; shares compounds with DAX1 inh-2; actives 87% (n = 2,400); HEK293T StAR-promoter luciferase reporter, SF-1/DAX-1 repression;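 active = inhibition above the average of every tested compound plus 3 SD, cut at about 3.8% in these data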;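 note: active compounds raise luminescence by relieving repression of the StAR reporter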
SF1 AF2mut Luc – nonselective inhibitor or artifact in SF-1 mutant DAX1 counter-screen; shares compounds with DAX1 inh-2; HEK293 StAR-luciferase, SF-1 AF2 mutant, luminescence; inhibition, % at 6.8 µM; actives 78% (n = 2,400); AID 652136;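 active = inhibition above the mean of all tested compounds plus 3 SD, cut at about 3% in these data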
LXRb hcDAF ctr – counter-screen for hcDAF-12 agonists: agonists of human LXR-beta; shares compounds with hcDAF12 agonist; HEK293 Gal4-LXR tk-luc reporter, luminescence, 24 h; normalized: DMSO 0%, positive control 100%; activation, % at 6.8 µM; 3,400 tested, under 10 active; AID 743027;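 active = mean percent activation of the reporter above a cutoff set as the average over tested compounds plus their standard deviation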
Target sequence (P55055 whole entry, looked up, the tested form may be a part): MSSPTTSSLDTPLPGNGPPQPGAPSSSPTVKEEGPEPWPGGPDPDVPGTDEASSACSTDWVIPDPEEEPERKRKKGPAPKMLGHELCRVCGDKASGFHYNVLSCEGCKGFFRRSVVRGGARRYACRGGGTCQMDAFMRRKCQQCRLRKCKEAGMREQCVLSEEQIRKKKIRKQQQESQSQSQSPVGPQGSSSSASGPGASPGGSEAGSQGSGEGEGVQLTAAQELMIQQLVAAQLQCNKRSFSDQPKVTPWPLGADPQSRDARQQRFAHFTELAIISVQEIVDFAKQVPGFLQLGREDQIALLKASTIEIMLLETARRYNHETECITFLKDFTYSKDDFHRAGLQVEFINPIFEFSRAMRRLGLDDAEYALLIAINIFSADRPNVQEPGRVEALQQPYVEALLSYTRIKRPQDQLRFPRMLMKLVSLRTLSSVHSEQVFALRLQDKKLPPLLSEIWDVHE
hcDAF12 ag – hcDAF-12 agonism, confirmation assay; shares compounds with hcDAF12 agonist; HEK293 hcDAF-12 lit1-tk-luc reporter, luminescence; % of Δ7-dafachronic acid response; activation, % at 6.8 µM; actives 61% (n = 3,400);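 active = mean activation across triplicate tests above the threshold derived from the earlier primary screen, cut at about 5.5% in these data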
hgDAF12 ag – hgDAF-12 agonism, confirmation assay; shares compounds with hgDAF-12 ag; activation, % at 6.8 µM; HEK293 GAL4-hgDAF12 luciferase reporter, agonist mode; percent of butyrate response; actives 80% (n = 3,300);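 active = mean activation over triplicate wells above the hit cutoff derived from the earlier primary screen, cut at about 11% in these data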
LXRb DAF12 ctr – LXR-beta agonism as DAF-12 counter-screen | shares compounds with hgDAF-12 ag | HEK293 Gal4-LXR luciferase reporter, 24 h | activation, % at 6.8 µM | 3,300 tested, under 10 active;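 active = mean activation of the triplicate above a set limit carried over from the primary screen, none filed active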
Of the large screens only hits and unclear results are named; the others gave an inactive call (follow-up assays come after a bar, where shown); ! = not active in a repeat.

CC(=O)Nc1ccc2nc(-c3ccccn3)[nH]c2c1	none
Cc1ccc(S(=O)(=O)NC(=O)C2(C)CCN2C(=O)Cc2ccc(C(C)(C)C)cc2)cc1 (configuration not stated)	none (no result: Wee1 stabilizer, DAX1 inh-1)
COc1ccc2nc(NC(=O)C3COc4ccccc4O3)sc2c1 (configuration not stated)	hgDAF-12 ag 18.7, hcDAF12 agonist 6.4, DAX1 inh-2 5.6 | DAX1 inh confirm 12.3 | SF1 AF2mut Luc 7.6 | hgDAF12 ag 11.5 | LXRb DAF12 ctr inactive
Cc1ccc(/C=C/C(=O)N2CCc3ccccc32)o1	hgDAF-12 ag 13, hcDAF12 agonist 13, ssDAF-12 act 1.3, DAX1 inh-2 5.2 | DAX1 inh confirm 16 | SF1 AF2mut Luc 7.3 | LXRb hcDAF ctr inactive | hcDAF12 ag 9.9
Cc1nnc(SCC(=O)Nc2cccc(S(=O)(=O)N3CCCC3)c2)n1C1CC1	none (no result: Wee1 stabilizer)
O=c1[nH]nc(SC2CCCCC2)c(=O)[nH]1	none (no result: Wee1 stabilizer)
O=c1c2ccccc2nc2n1CCc1c-2[nH]c2ccccc12	hgDAF-12 ag 25.2, hcDAF12 agonist 13.0, DAX1 inh-1 4.9, ssDAF-12 act 3.6, DAX1 inh-2 7.8 (no result: Wee1 stabilizer) | DAX1 inh confirm 19.0 | SF1 AF2mut Luc 11.7 | LXRb hcDAF ctr inactive | hcDAF12 ag 13.9 | hgDAF12 ag 23.6 | LXRb DAF12 ctr inactive
Cc1nn(-c2ccccc2)c(Cl)c1/C=N/NC(=O)c1[nH]ncc1Br	hgDAF-12 ag 14.6, hcDAF12 agonist 6.0, DAX1 inh-2 12.1 (no result: Wee1 stabilizer) | DAX1 inh confirm 13.0 | SF1 AF2mut Luc 7.3 | hgDAF12 ag 15.1 | LXRb DAF12 ctr inactive
Clc1ccc(OCCSc2ncccn2)c(Br)c1	hgDAF-12 ag 20.7, hcDAF12 agonist 6.4, DAX1 inh-1 4.4, ssDAF-12 act 1.8, DAX1 inh-2 5.5 | DAX1 inh confirm 15.5 | SF1 AF2mut Luc 8.1 | hgDAF12 ag 22.4 | LXRb DAF12 ctr inactive
COc1ccc(C(=O)/C=C(\Nc2ccc(Br)c(C)c2)c2ccc(OC)cc2OC)c(OC)c1	none (no result: Wee1 stabilizer, DAX1 inh-1)
O=C1C(c2cc(=O)c3ccccc3[nH]2)=C(O)c2ccccc21	hgDAF-12 ag 21.1, hcDAF12 agonist 10.3, ssDAF-12 act 1.6, DAX1 inh-2 4.6 | DAX1 inh confirm 16.4 | SF1 AF2mut Luc 8.0 | LXRb hcDAF ctr inactive | hcDAF12 ag 8.1 | hgDAF12 ag 18.3 | LXRb DAF12 ctr inactive
Cn1c(=O)ccc2ccccc21	none (no result: Wee1 stabilizer, DAX1 inh-1)
CCCS(=O)(=O)N1CCC(C(=O)NCCCOC)CC1	none
CCOC(=O)c1ccc(Nc2ccc(C(C)=O)cc2)cc1	hgDAF-12 ag 21, hcDAF12 agonist 7.7, ssDAF-12 act 1.3, DAX1 inh-2 9.0 (no result: Wee1 stabilizer, DAX1 inh-1) | DAX1 inh confirm 7.0 | SF1 AF2mut Luc 5.7 | LXRb hcDAF ctr inactive | hcDAF12 ag 10 | hgDAF12 ag 19 | LXRb DAF12 ctr inactive
Cc1ccc(NC(=O)c2ccccc2)s1	hgDAF-12 ag 19.5, hcDAF12 agonist 6.9, Wee1 stabilizer 9.7, DAX1 inh-2 4.5 | DAX1 inh confirm 14.9 | SF1 AF2mut Luc 10.8 | LXRb hcDAF ctr inactive | hcDAF12 ag 8.3 | hgDAF12 ag 15.4 | LXRb DAF12 ctr inactive
Cc1ccc(CN2CCCCC(NC(=O)Nc3ccccc3)C2=O)cc1 (configuration not stated)	none (no result: Wee1 stabilizer, DAX1 inh-1)
COc1ccccc1Nc1nc(N)nc(CCl)n1	none
Cc1ccc(NC(=S)c2nc3ccccc3[nH]2)c(C)c1	hgDAF-12 ag 23.9, hcDAF12 agonist 6.8, ssDAF-12 act 1.6, DAX1 inh-2 5.1 | DAX1 inh confirm 16.6 | SF1 AF2mut Luc 8.1 | LXRb hcDAF ctr inactive | hcDAF12 ag 12.5 | hgDAF12 ag 18.8 | LXRb DAF12 ctr inactive
CCCCC1CC2=C(C(=O)OC(C)(C)O2)C(c2ccc3ccccc3c2)O1 (configuration not stated)	none (no result: Wee1 stabilizer, DAX1 inh-1)
Cc1c(C(=O)N/N=C/c2ccoc2)cccc1[N+](=O)[O-]	none (no result: Wee1 stabilizer)
Brc1cccc(OCCSc2ncccn2)c1	none (no result: DAX1 inh-1)
O=C(COc1ccccc1[N+](=O)[O-])Nc1ccc2c(c1)OCO2	hgDAF-12 ag 15.5, hcDAF12 agonist 9.2, DAX1 inh-2 6.7 | DAX1 inh confirm 6.8 | SF1 AF2mut Luc 4.1 | LXRb hcDAF ctr inactive | hcDAF12 ag 5.8 | hgDAF12 ag 11.8 | LXRb DAF12 ctr inactive
CN1C2=N[C@H](c3ccc(Br)cc3)CC(=O)N2/C(=C\c2ccccc2)[C@@H]1c1ccccc1	none (no result: Wee1 stabilizer, DAX1 inh-1, DAX1 inh-2)
O=C1C(C=Nc2ccc(F)cc2)=C(O)c2ccccc21	hgDAF-12 ag 22, hcDAF12 agonist 8.9, DAX1 inh-2 5.3 | DAX1 inh confirm 19 | SF1 AF2mut Luc 8.7 | LXRb hcDAF ctr inactive | hcDAF12 ag 9.5 | hgDAF12 ag 20 | LXRb DAF12 ctr inactive
COCCOCCn1c(/C=C/c2ccccc2)nc2ccccc21	hgDAF-12 ag 13, DAX1 inh-2 6.2 | DAX1 inh confirm 14 | SF1 AF2mut Luc 6.8 | hgDAF12 ag 15 | LXRb DAF12 ctr inactive
C/C(N)=C(/C#N)C(=O)CSc1nnc(-c2ccc(OC(F)F)cc2)o1	hgDAF-12 ag 20, hcDAF12 agonist 6.8!, DAX1 inh-1 6.3!, DAX1 inh-2 4.8 | DAX1 inh confirm 11 | SF1 AF2mut Luc 8.2 | LXRb hcDAF ctr inactive | hcDAF12 ag 7.3 | hgDAF12 ag 14 | LXRb DAF12 ctr inactive
Cc1cccnc1NC(=O)Cn1nc(-c2ccccc2)oc1=S	hgDAF-12 ag 19.2, ssDAF-12 act 1.0, DAX1 inh-2 4.9 | DAX1 inh confirm 11.6 | SF1 AF2mut Luc 7.5 | hgDAF12 ag 16.8 | LXRb DAF12 ctr inactive
COC(=O)[C@]12C[C@H](CC(=O)N3CCOCC3)C(=O)N(Cc3ccco3)C1=C[C@H](C(C)C)O[C@@H]2C1CC1	none (no result: Wee1 stabilizer, DAX1 inh-1)
CCOC(=O)c1sc2nc(NC(=O)C(C)(C)C)sc2c1C	hgDAF-12 ag 13.9, DAX1 inh-2 5.2 | DAX1 inh confirm 4.1 | SF1 AF2mut Luc inactive | hgDAF12 ag inactive | LXRb DAF12 ctr inactive
CNC(=O)c1sc2nc(-c3ccc(OC)cc3)cn2c1C	hgDAF-12 ag 16, hcDAF12 agonist 9.1, DAX1 inh-2 5.7 | DAX1 inh confirm 11 | SF1 AF2mut Luc 7.0 | LXRb hcDAF ctr inactive | hcDAF12 ag inactive | hgDAF12 ag 13 | LXRb DAF12 ctr inactive

Screening data (PubChem BioAssay)
